In all, about 59,000 compounds went through this assay and about 540 (0.92%) were called active. Not shown: some 33% with an inconclusive outcome. Rule as the data show it: active = max fluorescein-equivalent concentration above about 10 nM; inconclusive = between about 1.1 nM and that limit; inactive = weaker than that. The sample as a whole holds a higher share of actives than the screen did. A structure can be active in one record and inactive in another.

This experiment can be described thus: qHTS Assay for Spectroscopic Profiling in Fluorescein Spectral Region. Conditions: Compound autofluorescence, 480/540 nm; max fluorescein-equivalent concentration: hits give high values; outcome: fluorescein-equivalent. The method, boiled down:
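Compounds were pin-transferred into 100 mM Tris buffer, pH 8.0, and incubated 15 min at room temperature. Fluorescence was read at 480 nm excitation/540 nm emission. Signals were normalized to an on-plate six-point fluorescein standard curve as dye-equivalent concentration.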
(In qHTS, concentration-response curves come from the screen itself.)
Turning to `CCCn1c(O)c(CN2CCCC(C)C2)c(C)c(C#N)c1=O` (configuration not stated), the max fluorescein-equivalent concentration is 65 nM (active).

For `CC(C)NC(=O)N1CC[C@@]2(CCCN(C(=O)c3cccn3C)C2)C1`, the max fluorescein-equivalent concentration result is “inactive”.

In the case of `O=c1cc(-c2ccc(O)c(O)c2)oc2cccc(O)c12`, the max fluorescein-equivalent concentration result is “inactive”.

With `CCOCCOC(=O)C1=C(C)N(C)C(=O)NC1c1ccccc1F` (configuration not stated), the max fluorescein-equivalent concentration entry is “inactive”.

For the compound `Cc1cccn2c(=O)c3cc(C#N)c(=NC(=O)c4cccnc4)n(CC4CCCO4)c3nc12` (configuration not stated), the max fluorescein-equivalent concentration was 18 nM (active).

`C[C@H]1O[C@@H](CC(=O)O)Cc2c1c(O)c1c(O)cc(-c3cc(=O)c4c(=O)c5c(c(=O)c=4c3=O)C[C@H](CC(=O)O)O[C@@H]5C)c(O)c1c2O`: the max fluorescein-equivalent concentration result is “inactive”.

In the case of `COc1ccc2[nH]c3cc4c(=O)c5cc(OC)ccc5[nH]c4cc3c(=O)c2c1`, the max fluorescein-equivalent concentration result is “inactive”.

On to `Cc1ccc(C(=O)NCC(=O)O)cc1S(=O)(=O)N1CCCCC1`, for which the max fluorescein-equivalent concentration entry was “inactive”.

As to `CC(C)CSC[C@@H]1O[C@H](n2cnc3c(N)nccc32)[C@H](O)[C@@H]1O`, the max fluorescein-equivalent concentration result was “inactive”.

For `CCOC(=O)C1C(=O)NC(N2CCN(c3ccccc3)CC2)=NC1c1ccco1` (configuration not stated), the max fluorescein-equivalent concentration result was “inactive”.

Turning to `C/C=C1\C(=O)C[C@@H]2[C@@H]3CCC4=CC(=O)CC[C@@]4(C)[C@H]3CC[C@@]12C`, the max fluorescein-equivalent concentration entry is “inactive”.

In the case of `CCCC(=O)Nc1cc(OCC)c(NC(=O)NC2CCCCC2)cc1OCC`, the max fluorescein-equivalent concentration result was “inactive”.

Regarding `COc1cccc(Cn2c(=O)c(CCc3ccccc3)nc3cnc(N(C)C)nc32)c1`, the max fluorescein-equivalent concentration result is “inactive”.

For `Nc1nc2c(ncn2[C@H]2CC[C@@H](CO)O2)c(=O)n1C(=O)c1ccccc1`, the max fluorescein-equivalent concentration result was “inactive”.

For `O=c1c(-c2cccs2)nc2cnc(Oc3ccccc3)nc2n1-c1ccccc1`, the max fluorescein-equivalent concentration result is “inactive”.

For `CC(C)CC(=O)N=C1SC2CS(=O)(=O)CC2N1CCc1ccccc1` (configuration not stated), the max fluorescein-equivalent concentration result is “inactive”.

In the case of `CCOc1ccc2cc(C#N)c(SCC(=O)OC)nc2c1`, the max fluorescein-equivalent concentration result is “inactive”.

Take `C=CCNC(=O)C12CC3CC(C1)CC(C(=O)NCC=C)(C3)C2`: the max fluorescein-equivalent concentration entry was “inactive”.

For the compound `O=C(Nc1ccccc1F)C1C2C=CC3(O2)C1C(=O)N(c1cccnc1)C3C(=O)NC1CCCCC1` (configuration not stated), the max fluorescein-equivalent concentration result is “inactive”.

As to `Cc1ccccc1-c1nc(N(C)Cc2ccco2)c2ccccc2n1`, the max fluorescein-equivalent concentration entry was “inactive”.

For `O=CN1CCN(C2CC(=O)N(c3ccc4c(c3)OCO4)C2=O)CC1` (configuration not stated), the max fluorescein-equivalent concentration result is “inactive”.

For `CN1CCN(C(=O)c2ccc(NS(=O)(=O)c3ccccc3)cc2)CC1`, the max fluorescein-equivalent concentration entry was “inactive”.

For `CCOCCCNS(=O)(=O)Cc1ccccc1`, the max fluorescein-equivalent concentration result was “inactive”.

On to `CCCn1c(=O)c2[nH]c(C3CCCC3)nc2n(CCC)c1=O`, for which the max fluorescein-equivalent concentration was 11 nM (active) and the outcome was inactive.

`COc1ccc(-c2cc(C(F)(F)F)nc(SCCC(=O)NCc3ccco3)n2)cc1`: the max fluorescein-equivalent concentration result was “inactive”.

For `CCc1cccc(C)c1NC(=O)CSc1nnc(-c2ccco2)n1N`, the max fluorescein-equivalent concentration result is “inactive”.

Consider `O=c1c(-c2ccc(F)cc2)nc2cnc(N3CCNCC3)nc2n1Cc1cccs1`, for which the max fluorescein-equivalent concentration entry is “inactive”.

Consider `COc1ccccc1NC(=O)CSc1nc2sc(C)c(C)c2c(=O)n1Cc1ccco1`, for which the max fluorescein-equivalent concentration entry was “inactive”.

On to `Cc1ccsc1C(=O)OCC(=O)c1cc2ccccc2o1`, for which the max fluorescein-equivalent concentration entry was “inactive”.

`NC(=O)C1CCN(C(=O)c2ccc(C(F)(F)F)cc2)CC1`: the max fluorescein-equivalent concentration result was “inactive”.

Turning to `CCOC(=O)c1cc2ccccc2nc1C`, the max fluorescein-equivalent concentration result was “inactive”.

Consider `O=C(NCCc1ccco1)c1nn(Cc2ccccc2)c(=O)c2ccccc12`, for which the max fluorescein-equivalent concentration result was “inactive”.

As to `O=C(c1ccco1)N1CCC2(CC1)CCN(c1ncccn1)CC2`, the max fluorescein-equivalent concentration entry was “inactive”.

For the compound `Clc1ccc(C(c2ccc(Cl)cc2)n2cc[n+](C[C@@H](OCc3ccc(Cl)cc3Cl)c3ccc(Cl)cc3Cl)c2)cc1`, the max fluorescein-equivalent concentration result is “inactive”.

Turning to `CCC1=C(C(=O)OC)C(c2cc(OC)ccc2OC)C(C#N)=C(N)O1` (configuration not stated), the max fluorescein-equivalent concentration entry was “inactive”.

As to `Cc1ccc(-c2noc(CN3CCN(Cc4ccccc4)CC3)n2)cc1`, the max fluorescein-equivalent concentration entry is “inactive”.

On to `COc1ccc(C(=O)N/N=C2/C(=O)c3c(C)cc(C)cc3CC2(C)C)cc1`, for which the max fluorescein-equivalent concentration result was “inactive”.

With `NCC(=O)[C@@H](O)[C@H](O)[C@H](O)CO`, the max fluorescein-equivalent concentration entry was “inactive”.

Turning to `COc1ccccc1Cc1nc(-c2ccc(C)cc2)no1`, the max fluorescein-equivalent concentration result was “inactive”.

Take `CCOC(=O)c1cc2n(c1C)-c1ccccc1C2=O`: the max fluorescein-equivalent concentration entry was “inactive”.

`COc1ccccc1CNc1nc(-c2c(C)noc2C)nc2ccccc12`: the max fluorescein-equivalent concentration result was “inactive”.

On to `COc1cc(NS(=O)(=O)c2ccc(NC(C)=O)cc2)cc(OC)c1`, for which the max fluorescein-equivalent concentration entry was “inactive”.

For the compound `O=c1[nH]nc(Cc2ccccn2)c2ccccc12`, the max fluorescein-equivalent concentration entry is “inactive”.

On to `CC(C)c1ccc(-c2nn[nH]n2)cc1`, for which the max fluorescein-equivalent concentration result is “inactive”.

`COc1ccc2nc(N3CCCC(O)C3)c(C#N)cc2c1` (configuration not stated): the max fluorescein-equivalent concentration is 16 nM (active).

Take `Cc1ccc(S(=O)(=O)C(C#N)c2nc3ccccc3nc2N2CCCC2)cc1C` (configuration not stated): the max fluorescein-equivalent concentration was 14 nM (active).

Consider `Oc1ccccc1CNCc1ccccc1O`, for which the max fluorescein-equivalent concentration entry is “inactive”.

In the case of `CN1CCC2(CC1)CCN(S(=O)(=O)c1ccccc1)CC2`, the max fluorescein-equivalent concentration result is “inactive”.

For `CCCn1c(SCC(=O)Nc2cccc(C(=O)OCC)c2)nnc1-c1ccoc1C`, the max fluorescein-equivalent concentration result is “inactive”.

On to `CC[N+](C)(CC)CCC[n+]1c(-c2ccccc2)c2cc(N)ccc2c2ccc(N)cc21`, for which the max fluorescein-equivalent concentration was 18 nM (active).

As to `CC(C)NC(=O)N1CC[C@@]2(CCCN(C(=O)c3ccco3)C2)C1`, the max fluorescein-equivalent concentration entry is “inactive”.

Turning to `O=S(=O)(c1cccs1)N1CCN(Cc2ccccc2)CC1`, the max fluorescein-equivalent concentration entry was “inactive”.

With `CCN(CC)S(=O)(=O)c1cccc(C(=O)Nc2cc(C)nn2-c2nc(C)cc(C)n2)c1`, the max fluorescein-equivalent concentration entry was “inactive”.

With `CC(=O)c1ccc(N2C(=NC(=O)C(C)C)SC3CS(=O)(=O)CC32)cc1` (configuration not stated), the max fluorescein-equivalent concentration entry was “inactive”.

With `COc1ccc(N2CCN(C(=O)CSc3nc4cc(OC)c(OC)cc4cc3C#N)CC2)cc1`, the max fluorescein-equivalent concentration result was “inactive”.

In the case of `O=c1[nH]c(-c2ccccc2)c(-c2ccccc2)[nH]1`, the max fluorescein-equivalent concentration entry was “inactive”.

These data come from PubChem BioAssay AID593 (National Center for Advancing Translational Sciences (NCATS), 2007).
